ChEMBL document CHEMBL3988442, “University of Dundee, Small-Polar-MMV Screening Library” (2021)
The campaign covered roughly 48,000 compounds. About 13,000 (27%) showed an effect of 50% or more. The list shows a part of the results.

test system: Wolbachia pipientis; experiment: Anti-Wolbachia Cell-Based Screen; format: functional; set-up: scale not given: in the data most compounds retested in dose-response had high values; conditions: 5 µM

SMILES	Percent Effect
Cc1cc(CN(C)C(=O)NCc2ccnc(SC(C)(C)C)c2)no1	-6.174%
Cc1ccc([C@@H]2CN(S(=O)(=O)C(C)C)C[C@H]2N(C)C)cc1	4.129%
CCc1ccc(C2CCCCCN2Cc2nc(CCOC)no2)o1 (stereo not drawn)	-5.886%
O=C(C[S+]([O-])Cc1c(Cl)cccc1Cl)N1CCc2sccc2C1 (stereo not drawn)	-11.53%
N#Cc1ccccc1N1CCC(Nc2nccnc2C#N)CC1	-4.6%
CC(=O)N1[C@H](Cn2cncn2)C[C@@H]2CN(Cc3ccncc3)CC[C@@H]21.O=C(O)C(F)(F)F.O=C(O)C(F)(F)F	-2.106%
CN(Cc1ccsc1)C(=O)c1ccc(F)c(NS(C)(=O)=O)c1	0%
COC(=O)C(C)(C)NC(=O)C1CC(=O)N(CC(F)(F)F)C1 (stereo not drawn)	83.67%
CCc1cc(CNC(=O)N2Cc3ccccc3N(C)CC2C)[nH]n1 (stereo not drawn)	5.505%
CN1CC[C@]2(CN(C(=O)c3ccc[nH]3)C[C@H]2c2ccccc2)C1=O	-8.445%
CC(=O)N1CC2(CCN(S(=O)(=O)N(C)C)CC2)C2(CCNC2=O)C1 (stereo not drawn)	-32.61%
CCCN(CC(=O)N(C)C)C(=O)c1ccc(-c2nc(C)cs2)cc1	106.6%
COc1cc(C2(C(=O)NCC(=O)NC3CC3)CC2)ccc1C	9.021%
CC(C)NC(=O)N[C@H]1C[C@@H](c2nc(-c3ccc(F)cc3)no2)N(C)C1	-4.692%
Cc1nc(CC(=O)N2CCC3(CC2)CC(=O)N(CC2CCCO2)C3)cs1 (stereo not drawn)	8.939%
CCc1cnc2c(c1Nc1ccc(C)c(F)c1)c(=O)n(C)c(=O)n2C	84.08%
O=C(c1cscn1)N1C[C@@H]2[C@@H](C1)OCC(=O)N2CC1CCCC1	-7.986%
Cc1nn(C)c(N(C)C)c1CNCc1ccnn1C	-14.99%
O=C(O)C(F)(F)F.O=C(O)C(F)(F)F.c1csc(CN2CCC3(COCCN(CC4CC4)C3)C2)n1 (stereo not drawn)	26.97%
O=C(O)C(F)(F)F.O=C([C@H]1CC[C@@H]2[C@@H](CCN2C2CCOCC2)O1)N1CCOCC1	111.7%
CN1CCCN(C(=O)NCc2csc(Br)c2)CC1	-2.09%
Cn1ccnc1CN1C[C@H](N2CCOCC2)[C@@H]2OCCC[C@@H]21.O=C(O)C(F)(F)F.O=C(O)C(F)(F)F.O=C(O)C(F)(F)F	-9.409%
Cc1ncnc2c1CCN(c1cc(C(F)(F)F)ncn1)CC2	-23.9%
Cc1nc(C)n(CC2CCCN(CC(=O)Nc3nncs3)C2)n1 (stereo not drawn)	-5.341%
COCc1ccccc1C(=O)N1CCN(C2=NCC(C)(C)S2)CC1	-20.33%
Cc1cc(C(C)NC(=O)c2c[nH]c(=O)c(Cl)c2)c(C)o1 (stereo not drawn)	-8.782%

SMILES	Percent Effect
CC(C)Cc1noc(CN(C)C(=O)C2COc3ccccc3C2)n1 (stereo not drawn)	-0.9273%
CN(C)C(=O)CCC[S+]([O-])Cc1cc(Cl)ccc1Cl (stereo not drawn)	0.1259%
Cc1cccc(-c2nc(C)nn2CN2CCC3(CC2)OCCO3)c1	0.3778%
O=C(O)C(F)(F)F.O=C1NC2(CCN(CCO)CC2)CC1c1ccccc1 (stereo not drawn)	-11.42%
COc1ccc(-c2cc(C(=O)NCCn3ccnc3)n(C)n2)cc1	156.8%
CC(C)C(=O)NCC(=O)NCC1CCN(c2cnn(C)c(=O)c2)CC1	-2.577%
COCCNC(=O)[C@H]1C[C@H]2OCC[C@H]2N(Cc2ccoc2)C1.O=C(O)C(F)(F)F	2.424%
Cn1cc(CCNC(=O)N2CCCC(c3nncn3C)C2)cn1 (stereo not drawn)	107%
Cc1cc(C(F)(F)F)nc(N(C)Cc2c(C)noc2C)n1	12%
CCN1CCOCC12CCN(C(=O)C1CCC1)CC2.O=C(O)C(F)(F)F	107.9%
CC(C)Sc1nnc(CCNC(=O)OC(C)(C)C)o1	12.98%
Cn1ccc(C(=O)N2CCc3[nH]nc(Nc4ccccc4)c3C2)n1	131.4%
Cn1cc(C(=O)N2CCC(Cc3nccs3)CC2)cn1	0.6928%
Cc1ccc(-n2ncc(C(=O)N3CCCC3c3cnn(C)c3)c2C)cc1 (stereo not drawn)	102.1%
Cc1ccsc1[C@@H]1CCN(C(=O)CCCn2cncn2)C[C@H]1O	10.3%
Cc1nc(C)n(C2CCCN(C(=O)c3cn4cccnc4n3)C2)n1 (stereo not drawn)	114.3%
CSc1ccccc1CCC1CCS(=O)(=O)C1 (stereo not drawn)	-15.64%
CC(C)c1nc(CCNC(=O)NCc2ccnc(N(C)C)c2)cs1	6.649%
O=C(O)C(F)(F)F.O=C(c1ccncc1F)N1CC[C@@H]2OC(COCC3CC3)CC[C@@H]21 (stereo partly drawn)	97.57%
O=C(NS(=O)(=O)Cc1cc(-c2ccccc2)no1)C1CCOCC1	-7.495%
CS(=O)(=O)CCCNC(=O)Nc1sc2ccccc2c1Cl	-10.11%
CN1C(=O)CCCC12CCCN(Cc1nccs1)C2.O=C(O)C(F)(F)F (stereo not drawn)	-2.009%
Cc1cc(N2CCN(C(=O)C(C)n3ccnc3C(C)C)CC2)cc(C)n1 (stereo not drawn)	8.833%
Cc1nccc(NCc2cncc3c2CCN(CC2CC2)C3)n1.Cl.Cl	94.72%
Cc1noc(C)c1NC(=O)CCn1cc(Br)ccc1=O	5.297%
c1ccc2c(Cc3nnc([C@H]4CCN(C5CCOCC5)C4)o3)c[nH]c2c1	1.602%

SMILES	Percent Effect
CC(C)CN1C(=O)CO[C@@H]2CN(C(=O)CC(F)(F)F)C[C@H]21	-4.787%
Cc1noc(C)c1CN1CCC2(CCN(Cc3cccc(F)c3)CC2)C1.O=C(O)C(F)(F)F.O=C(O)C(F)(F)F	108.5%
CCN1CCN(C(=O)c2ccc3c(c2)NC(=O)CN3)[C@H]2CS(=O)(=O)C[C@H]21	7.083%
O=C(C1CN(CC2CCOCC2)CC12CCOCC2)N1CCCC1.O=C(O)C(F)(F)F (stereo not drawn)	0.226%
CN(Cc1ccncc1)C(=O)Nc1cnn(CC(N)=O)c1	-7.922%
O=C(c1cccc(-c2ncc[nH]2)c1)N1CCC(N2CCCC(O)C2)CC1 (stereo not drawn)	-7.829%
CCN(C(=O)c1c(Cl)cnn1CC)C(C)C(N)=O (stereo not drawn)	-13.9%
Cc1ccc(CN2Cc3ccccc3O[C@]3(CC[C@H](CO)CC3)C2)s1.Cl	116.6%
COc1ncccc1NC(=O)c1cccc(C)n1	-5.429%
CC(C)c1nn(C)c(N2CCOCC2)c1CNCCS(C)(=O)=O	-4.469%
Cc1ccc(F)cc1S(=O)(=O)NCc1cccc(C(=O)N2CCCC2)c1	74.77%
O=C(NCc1nncn1C1CC1)Nc1ccc(OC2CCC2)c(F)c1	8.636%
Cn1cnc(-c2ccc(F)cc2)c1NC(=O)CCNC(=O)C(C)(C)C	-6.706%
Cc1cc(C)n(-c2cncc(N3CCC(C(=O)N(C)C)CC3)n2)n1	-4.811%
O=C(CC(F)(F)F)N1CCCC(c2nccn2Cc2ccncc2)C1 (stereo not drawn)	-5.55%
CC(=O)N1CCC2(CC1)CN(CC(C)C)CC21CCNC1=O.O=C(O)C(F)(F)F (stereo not drawn)	-42.64%
O=C(CN1CC(c2nc(-c3cccs3)no2)C1)NCC1CCCO1.O=C(O)C(=O)O (stereo not drawn)	11.99%
O=C(c1cnc(NCc2cccnc2)c(Cl)c1)N1CCCCC1	2.275%
Cc1cnc(CN(C)C2CCN(CC(=O)Nc3c(C)n[nH]c3C)C2)o1 (stereo not drawn)	-8.354%
OCCOc1ccc(NCc2cccc3[nH]ccc23)cn1	0.765%
CCCc1nnc(N2CCN(c3cccc(C)c3C)CC2)o1	106.7%
CS(=O)(=O)c1cc(Cl)cnc1C1CCN(C(=O)C2CCOCC2)CC1	98%
Cc1nnsc1C(=O)NCC1CCN(c2ccccn2)CC1	1.014%
O=C(Nc1ccccc1)C1CCCN(C(=O)Cn2cncn2)C1 (stereo not drawn)	9.271%
CCS(=O)(=O)N1CCN(C(C)c2ncc(-c3ccccc3)o2)CC1 (stereo not drawn)	106.9%
Cn1cc(Cl)c(CN2CCn3nc(C(=O)Nc4ccccc4)cc3C2)n1	-7.275%

SMILES	Percent Effect
CCc1ccsc1C(=O)N1CCS(=O)(=O)CC1	-3.186%
Cc1nc(C)c(Cc2nc(C3CC3)n[nH]2)c(=O)[nH]1	-38.01%
COc1ccc2c(c1)CCCC2CC(=O)NCC(C)(C)C(=O)O (stereo not drawn)	-16.88%
CCC(CNC(=O)N1CCOCC2(CCOCC2)C1)c1ccccc1 (stereo not drawn)	-24.39%
CC(=O)Nc1ncc(S(=O)(=O)Nc2ccc(F)cc2)s1	1.75%
CN(C)C(=O)[C@H]1C[C@@H]2CCN(C3CCOCC3)C[C@@H]2O1.O=C(O)C(F)(F)F	90.19%
Cc1cccc2ncnc(N3CCOC(C)C3)c12 (stereo not drawn)	0.1008%
O=C(c1ccc[nH]1)N1CCCC(c2cc(C(F)(F)F)[nH]n2)C1 (stereo not drawn)	-9.471%
CCCc1nc(C)cc(N2CCC3(CCC(=O)N(CC(N)=O)C3)CC2)n1	1.453%
Cc1cccc2c1CCN(c1cc(N3CCCC3CO)ncn1)C2 (stereo not drawn)	1.096%
CCc1nsc(N2CCCN(C(=O)c3ccc(OC)cc3)CC2)n1	4.92%
COCCN1CC2(CCCN(Cc3cc(=O)c(OC)co3)C2)CCC1=O (stereo not drawn)	3.181%
CCc1nc(C2CCCN2c2ncc(C(F)(F)F)cc2Cl)no1 (stereo not drawn)	16.09%
CCC1=N[C@@]2(CC[C@@H]3CN(C(=O)NCC(C)C)C[C@@H]32)C(=O)N1CCOC	5.071%
COCCn1ccnc1-c1cc(CN2CCCCC2)cs1	-8.994%
CN(C)c1ncc(NS(=O)(=O)c2ccc(OC(F)(F)F)cc2)cn1	123.3%
C[C@@H]1CN(CC(C)(C)N2CCCCC2)C[C@@]1(O)C1CC1	17.38%
Cc1noc(C)c1-c1cccc(C2CN(S(=O)(=O)N(C)C)CCO2)n1 (stereo not drawn)	137.9%
CCO[C@H]1CC[C@H]2[C@H]1OCCN2C(=O)CC1=CCCCC1	80.53%
CC(NC(=O)N(C)Cc1cccc(OC(F)F)c1)c1nncn1C (stereo not drawn)	-22.06%
Cc1oc(C)c(C(=O)N2CCN(Cc3cscn3)CC2)c1C	159.3%
COc1cc(N2CCC3(CC2)CC(N2CCOCC2)C3)ncn1.O=C(O)C(F)(F)F	-37.73%
CN(CC1CCN(CCO)CC1)CC(O)c1ccc(F)cc1F (stereo not drawn)	7.101%
O=C1COc2c(cccc2C(=O)N2CCCC2Cn2cccn2)N1 (stereo not drawn)	-10.2%
O=C(C1CCCOC1)N(CC(F)F)c1cccc(Cl)c1 (stereo not drawn)	-10.1%
